Shown are actives, neighbours in structure and some others; about 2.2% of the full set was active somewhere.
CRFR2-BP antag = antagonists of CRF-binding protein/CRF-R2 receptor complex. HEK293 CRF-R2/CRF-BP, CRF-induced calcium fluorescence. inhibition, % at 11.8 µM. 0.59% of 350,000 active. AID 588475;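 active = inhibition of the ligand-induced calcium signal above about 50% at the single tested concentration, limit read from the data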
RTF Ca sens act = cardiac RTF calcium sensitization | IANBD-labeled TnC RTF fluorescence at EC20 calcium; 0% EC20 calcium, 100% full calcium | activation, % at 7.2 µM | 0.24% of 340,000 active;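 active = activation above the mean over all tested compounds plus 3 SD, cut at about 30% in these data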;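 note: rise in fluorescence read as greater calcium sensitivity of cardiac thin filaments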
CRFBP-R2 agonist = CRF-BP/CRF-R2 complex agonism; HEK293 CRF-R2/CRF-BP, calcium dye fluorescence (FLIPR); percent of saturating CRF peptide response; activation, % at 13.2 µM; 0.46% of 350,000 active;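 active = activation of at least 50%, plus an integration ratio under a set limit after plate pattern correction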
RTF Ca sens inh = cardiac RTF calcium desensitization; P19429+P45379; IANBD-labeled cardiac RTF, Ca2+ fluorescence; inhibition, % at 7.15 µM; 0.12% of 340,000 active;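 active = inhibition above the mean inhibition of all tested compounds plus 3 SD, cut at about 17% in these data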;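 note: assay run at fixed EC70 calcium of 1.6 mM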
Myeloid diff 2 = myeloid differentiation induction | calls only at 10 µM | ER-HoxA9 myeloid progenitors, lysozyme-GFP differentiation, flow cytometry | 1% of 360,000 active;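 active = normalized GFP-positive differentiation at or above the plate's own cutoff, the solvent-only control mean plus 3 SD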;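 note: cells exposed to compound for four days before flow analysis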
A number is an active result.

How did CCNC(=O)/C(C#N)=C/c1c(N2CCCCCC2)nc2ccccn2c1=O do in these assays?
CRFR2-BP antag: inactive; RTF Ca sens act: inactive; CRFBP-R2 agonist: inactive; RTF Ca sens inh: inactive; Myeloid diff 2: inactive

Results for O=c1cc(CN2CCN(Cc3ccccc3)CC2)c2cc(O)ccc2o1 ?
CRFR2-BP antag: 84.6; RTF Ca sens act: inactive; CRFBP-R2 agonist: inactive; RTF Ca sens inh: inactive; Myeloid diff 2: inactive

Results for COc1cccc(NC(=O)C2CCOC2=O)c1 (stereo not drawn) ?
CRFR2-BP antag: inactive; CRFBP-R2 agonist: inactive; Myeloid diff 2: inactive

What do the screens show for `CCOC(=O)C1CCN(S(=O)(=O)c2cccc(-c3cn4cccc(C)c4n3)c2)CC1`?
CRFR2-BP antag: inactive; RTF Ca sens act: inactive; CRFBP-R2 agonist: inactive; RTF Ca sens inh: inactive; Myeloid diff 2: inactive

How did O=C(NNC(=O)c1ccccc1C(=O)O)c1ccc(O)cc1 do in these assays?
CRFR2-BP antag: 57.9; RTF Ca sens act: inactive; CRFBP-R2 agonist: inactive; RTF Ca sens inh: inactive; Myeloid diff 2: inactive

What do the screens show for `O=C(Nc1ccc(-c2cn3c(n2)SCC3)cc1)c1ccc2c(c1)OCO2`?
CRFR2-BP antag: inactive; RTF Ca sens act: inactive; CRFBP-R2 agonist: inactive; RTF Ca sens inh: inactive; Myeloid diff 2: active

What do the screens show for `CCOC(=O)Cc1nnc(NC(=O)CSc2nc3ccccc3[nH]2)s1`?
CRFR2-BP antag: inactive; RTF Ca sens act: inactive; CRFBP-R2 agonist: inactive; RTF Ca sens inh: inactive; Myeloid diff 2: inactive

How did c1ccc(COc2cccc(CN3CCc4ccccc4C3)c2)cc1 do in these assays?
CRFR2-BP antag: inactive; RTF Ca sens act: inactive; CRFBP-R2 agonist: inactive; RTF Ca sens inh: inactive; Myeloid diff 2: inactive

What do the screens show for `Cc1ccc(C)c(S(=O)(=O)N2CCCC2CNC(=O)C(=O)NCCc2ccco2)c1` (stereo not drawn)?
CRFR2-BP antag: inactive; RTF Ca sens act: inactive; CRFBP-R2 agonist: inactive; RTF Ca sens inh: inactive; Myeloid diff 2: inactive

What do the screens show for `Cc1ccc(C(=O)Nc2cccnc2)cc1Cl`?
CRFR2-BP antag: inactive; RTF Ca sens act: inactive; CRFBP-R2 agonist: inactive; RTF Ca sens inh: inactive; Myeloid diff 2: inactive

Results for Cc1cccc(OCCCC(=O)NC(C)C)c1 ?
CRFR2-BP antag: 81.6; RTF Ca sens act: inactive; CRFBP-R2 agonist: inactive; RTF Ca sens inh: inactive; Myeloid diff 2: inactive

Results for CCC(C)N1C(=O)/C(=C/c2c(NCCCOC(C)C)nc3c(C)cccn3c2=O)SC1=S (stereo not drawn) ?
CRFR2-BP antag: inactive; RTF Ca sens act: 133.1; CRFBP-R2 agonist: 59.2; RTF Ca sens inh: inactive; Myeloid diff 2: active

Results for OC(c1ccc(F)c(F)c1)c1ncc(-c2cccc(C(F)(F)F)c2)[nH]1 (stereo not drawn) ?
Myeloid diff 2: inactive

How did CCCOc1ccccc1/C=C(\C#N)C(=O)Nc1cccc(C)n1 do in these assays?
CRFR2-BP antag: inactive; RTF Ca sens act: inactive; CRFBP-R2 agonist: inactive; RTF Ca sens inh: inactive; Myeloid diff 2: active

Results for CCN1/C(=C2/OC(=S)N(C)C2=O)Sc2ccccc21 ?
CRFR2-BP antag: inactive; RTF Ca sens act: inactive; CRFBP-R2 agonist: inactive; RTF Ca sens inh: inactive; Myeloid diff 2: inactive

How did Cc1ccc(C(CC(=O)NCc2ccco2)c2ccc(OC(C)C)cc2)cc1 (stereo not drawn) do in these assays?
CRFR2-BP antag: 50.7; RTF Ca sens act: inactive; CRFBP-R2 agonist: inactive; RTF Ca sens inh: inactive; Myeloid diff 2: inactive

What do the screens show for `O=C(CSc1ccc2ccccc2n1)NCCCN1CCCC1=O`?
CRFR2-BP antag: inactive; RTF Ca sens act: inactive; CRFBP-R2 agonist: inactive; RTF Ca sens inh: inactive; Myeloid diff 2: inactive

How did Cc1cc(Cl)ccc1C(=O)C1CCCN(C(=O)c2cnn(C(C)C)c2)C1 (stereo not drawn) do in these assays?
CRFR2-BP antag: inactive; RTF Ca sens act: inactive; CRFBP-R2 agonist: inactive; RTF Ca sens inh: inactive; Myeloid diff 2: inactive

Results for CCc1nnc(NC(=O)CSc2nccn2-c2cccc(C)c2)s1 ?
CRFR2-BP antag: inactive; RTF Ca sens act: inactive; CRFBP-R2 agonist: inactive; RTF Ca sens inh: inactive; Myeloid diff 2: active

What do the screens show for `Cc1ccc(-c2cc(C(=O)Nc3ccncc3)c3ccccc3n2)cc1`?
CRFR2-BP antag: inactive; RTF Ca sens act: inactive; CRFBP-R2 agonist: inactive; RTF Ca sens inh: inactive; Myeloid diff 2: inactive

What do the screens show for `O=S(=O)(NC1CCCCC1N1CCC(O)CC1)c1ccccc1` (stereo not drawn)?
CRFR2-BP antag: inactive; RTF Ca sens act: inactive; CRFBP-R2 agonist: inactive; RTF Ca sens inh: inactive; Myeloid diff 2: inactive

How did O=C(Nc1cc(Cl)ccc1-n1cncn1)c1ccco1 do in these assays?
CRFR2-BP antag: inactive; RTF Ca sens act: inactive; CRFBP-R2 agonist: inactive; RTF Ca sens inh: inactive; Myeloid diff 2: inactive

What do the screens show for `CCN1c2ccccc2NC2C1C(C(C)=O)C(=O)N2c1ccc(Cl)cc1` (stereo not drawn)?
CRFR2-BP antag: inactive; RTF Ca sens act: inactive; CRFBP-R2 agonist: inactive; RTF Ca sens inh: inactive; Myeloid diff 2: active

What do the screens show for `CSc1ccc(C=NNc2ccc(S(=O)(=O)Nc3ccccc3C(=O)O)cc2[N+](=O)[O-])cc1`?
CRFR2-BP antag: inactive; RTF Ca sens act: inactive; CRFBP-R2 agonist: inactive; RTF Ca sens inh: inactive; Myeloid diff 2: active

Results for Cc1ccccc1-n1c(SCC(=O)c2c(N)n(C)c(=O)n(C)c2=O)nnc1-c1cccnc1 ?
CRFR2-BP antag: inactive; RTF Ca sens act: inactive; CRFBP-R2 agonist: inactive; RTF Ca sens inh: inactive; Myeloid diff 2: inactive

What do the screens show for `Cc1cccc(N2C(=O)c3cccc4c(N(C)CCO)ccc(c34)C2=O)c1`?
CRFR2-BP antag: inactive; RTF Ca sens act: 331; CRFBP-R2 agonist: 191; RTF Ca sens inh: inactive; Myeloid diff 2: inactive

What do the screens show for `O=C(CCn1ccc2cc(S(=O)(=O)N3CCCC3)ccc21)NCCc1ccccc1`?
CRFR2-BP antag: inactive; RTF Ca sens act: inactive; CRFBP-R2 agonist: inactive; RTF Ca sens inh: inactive; Myeloid diff 2: active

Results for O=S(=O)(/C(=C/c1ccc(C(F)(F)F)cc1)c1nc2ccccc2[nH]1)c1ccccc1 ?
CRFR2-BP antag: inactive; RTF Ca sens act: inactive; CRFBP-R2 agonist: inactive; RTF Ca sens inh: inactive; Myeloid diff 2: inconclusive

How did CCC(C)NC(=O)CSc1nc2ccccc2c(=O)n1CCCC(=O)NCC1CCCO1 (stereo not drawn) do in these assays?
CRFR2-BP antag: 51; RTF Ca sens act: inactive; CRFBP-R2 agonist: inactive; RTF Ca sens inh: inactive; Myeloid diff 2: inactive

Results for Cc1ccc2c(CN3CCC(C)CC3)cc(=O)oc2c1C ?
CRFR2-BP antag: inactive; RTF Ca sens act: inactive; CRFBP-R2 agonist: inactive; RTF Ca sens inh: inactive; Myeloid diff 2: inactive

What do the screens show for `Cc1ccc(NC(=O)/C(C#N)=N/Nc2ccc(C(=O)O)cc2)c(C)c1`?
CRFR2-BP antag: inactive; RTF Ca sens act: inactive; CRFBP-R2 agonist: inactive; RTF Ca sens inh: inactive; Myeloid diff 2: inactive

What do the screens show for `CCOC(=O)C1=C(CSc2nc(-c3ccccc3)ccc2C#N)OC(N)=C(C#N)C1c1cccnc1` (stereo not drawn)?
CRFR2-BP antag: inactive; RTF Ca sens act: inactive; CRFBP-R2 agonist: inactive; RTF Ca sens inh: inactive; Myeloid diff 2: active

What do the screens show for `CCOC(=O)C1C(=O)C=C(c2ccc(C)cc2)CC1c1ccccc1` (stereo not drawn)?
CRFR2-BP antag: inactive; RTF Ca sens act: inactive; CRFBP-R2 agonist: inactive; RTF Ca sens inh: inactive; Myeloid diff 2: inactive
